This note sets out measurements from PubChem BioAssay (NCATS).

Experiment [1] in a line: qHTS assay for environmental chemicals that activate the Aryl hydrocarbon Receptor (AhR) signaling pathway (AID 651777). For activation: % of control where 0% means no effect. Note: nearly all actives have a fitted effect of over 15% in size. Note: potency is the fitted concentration of half-maximal effect. As to conditions: 1A2-DRE human hepatoma cells, luciferase, 24 h; activation: stronger effect = higher value. The gist of the method:
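AhR activation is scored as a rise in luciferase from a stable DRE–CYP1A2 promoter construct in human hepatoma cells. Treatment lasts 24 hr at 37 C; detection uses One-Glo after 30 min at room temperature.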
(Quantitative high-throughput screening tests each substance at several concentrations.)

In experiment [2] the target is Peroxisome proliferator-activated receptor alpha (Homo sapiens) (UniProt Q07869). The experiment in a line: qHTS assay for small molecule agonists of the peroxisome proliferator-activated receptor alpha (PPARalpha) signaling pathway (AID 651778). Note: % of control where 0% means no effect. Conditions: PathHunter PPARalpha complementation, chemiluminescence, 6 h; max response: stronger effect = higher value. The method, boiled down: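 Chemiluminescence from complemented enzyme reported PPARalpha activation in cells after 6 hr of compound treatment at 37 C. The detection reagent was incubated for 60 min at room temperature, and compounds were scored as agonists.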
Sequence of Peroxisome proliferator-activated receptor alpha (Homo sapiens) (Q07869 whole entry, looked up): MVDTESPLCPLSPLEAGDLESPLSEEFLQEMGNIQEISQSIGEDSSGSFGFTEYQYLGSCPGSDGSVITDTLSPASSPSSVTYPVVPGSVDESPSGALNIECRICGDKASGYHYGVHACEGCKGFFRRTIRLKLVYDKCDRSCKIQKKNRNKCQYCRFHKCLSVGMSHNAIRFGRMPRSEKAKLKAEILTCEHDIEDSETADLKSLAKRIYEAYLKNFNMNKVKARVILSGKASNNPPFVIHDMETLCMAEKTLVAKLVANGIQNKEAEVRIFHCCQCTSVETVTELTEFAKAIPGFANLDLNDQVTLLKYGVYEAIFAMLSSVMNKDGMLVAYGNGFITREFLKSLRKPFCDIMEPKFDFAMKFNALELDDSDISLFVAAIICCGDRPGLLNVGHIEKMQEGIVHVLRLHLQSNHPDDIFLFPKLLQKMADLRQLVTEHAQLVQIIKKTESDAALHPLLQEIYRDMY

Experiment [3] in a line: qHTS assay for small molecule agonists of the antioxidant response element (ARE) signaling pathway measured by Nrf2-dependant transcriptional activity - cell viability counter screen (AID 720653; active = well fitted curve in the direction sought with a large enough effect in the repeat runs; an effect the other way counts as inactive or inconclusive; note: potency is the fitted concentration of half-maximal effect). As to conditions: ARE-bla HepG2 viability, CellTiter-Glo ATP luminescence, 16 h; max response: stronger effect = lower value. The gist of the method:
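Cytotoxicity counter screen: intracellular ATP quantified by CellTiter-Glo luminescence in the same ARE-bla HepG2 plates, after 16 h compound exposure and a 2 h beta-lactamase substrate step.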

The nature of experiment [4]: qHTS assay for cell viability of HEK293 cells (AID 743288). Note: potency is the fitted concentration of half-maximal effect; nearly all actives have a fitted effect of over 50% in size. As to conditions: ATP luminescence (CellTiter-Glo), 18 h; max response: stronger effect = lower value. The method, boiled down:
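Total intracellular ATP, measured with a luciferase-coupled reagent, indicates the number of viable HEK293 cells. Exposure to test chemicals lasts 18 h at 37 C in 1,536-well format at 2,000 cells/well.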

Experiment [5] can be described thus: qHTS assay for cell viability of the p53RE-bla HCT-116 cell line (AID 743292). Note: potency is the fitted concentration of half-maximal effect; nearly all actives have a fitted effect of over 55% in size. The method, boiled down:
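Quantitative high-throughput format: compounds in DMSO were pinned onto p53RE-bla HCT-116 cells (4,000/well) and incubated 16 h at 37 C. Total intracellular ATP, read by CellTiter-Glo luminescence, reflects viable cell number.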

Experiment [6] can be described thus: qHTS assay for small molecule agonists of the antioxidant response element (ARE) signaling pathway (AID 651741; active = well fitted activation curve with a large enough effect in the signal ratio; the % refers to the signal ratio; note: % of control where 0% means no effect). The gist of the method: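 Seeding 2,000 ARE-bla HepG2 cells per well preceded a 5 h incubation at 37 C/5% CO2 and a 16 h compound exposure at 37 C. Beta-lactamase reporter activity was then quantified by fluorescence after 2 h with LiveBLAzer B/G FRET substrate.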

A short description of experiment [7]: qHTS Assay for Identifying Gametocytocidal Compounds (AID 743244).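 For max response: % is set by controls: 0 for no effect and ±100 for the full control effect; actives lower the fluorescent signal which means gametocytes are killed.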 Note: potency is the fitted concentration of half-maximal effect. Conditions: P. falciparum 3D7 stage III-V gametocytes, alamarBlue, 72 h; max response: stronger effect = lower value. The method, boiled down:
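Late gametocytes (III–V), P. falciparum 3D7; 72 h drug, then 24 h alamarBlue; resazurin reduction read by fluorescence.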

Experiment [8] concerns the target Tumor susceptibility gene 101 protein (Homo sapiens) (UniProt Q99816). The experiment in a line: qHTS Assay for Iinhibitors of HIV-1 Budding by Blocking the Interaction of PTAP/TSG101: Hit Validation (AID 651600). Note: potency is the fitted concentration of half-maximal effect; nearly all actives have a fitted effect of over 70% in size. The method, boiled down: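 FITC-PTAP peptide (50 nM final) binding to Tsg101 binding domain (10 uM final) was measured by polarization after 20 min at r.t. with compounds, in 10 mM HEPES pH 7.5 buffer with 0.15 M NaCl and 0.01% Tween 20.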

Experiment [9] is described as follows: qHTS profiling for inhibitors of Plasmodium falciparum (3D7) proliferation (AID 743322).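 Note: infected erythrocytes exposed to compound for 72 h before lysis; 100% = DMSO vehicle wells and 0% = 0.29 µM artemisinin.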 Conditions: P. falciparum 3D7 proliferation; at 28.7 µM (top of the series) unless noted. The method, boiled down: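 Erythrocytes infected with P. falciparum (0.3% parasitemia, 2.5% hematocrit) incubated with compounds 72 h at 37 C, 5% CO2. Lysis with saponin/Triton buffer containing SYBR Green I, overnight at room temperature in the dark; DNA fluorescence (485/535 nm) normalised to 0.29 uM artemisinin and DMSO.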

A short description of experiment [10]: qHTS profiling for inhibitors of Plasmodium falciparum (DD2) proliferation (AID 743323; call rule not given here). Conditions: lower = more inhibition; at 28.7 µM (top of the series) unless noted. The method, boiled down: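 1536-well qHTS; infected RBCs 0.3% parasitemia/2.5% Hct final; cpd 72 h 37 C 5% CO2; lysis buffer + SYBR Green I, o/n RT dark; FI 485/535; norm. to 0.29 uM artemisinin and DMSO, plate-stack corrected.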

Experiment [11] is described as follows: qHTS profiling for inhibitors of Plasmodium falciparum (HB3) proliferation (AID 743324).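 Note: 100% = DMSO vehicle wells and 0% = artemisinin-treated control wells.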 Conditions: Plasmodium falciparum HB3 blood-stage proliferation; at 28.7 µM (top of the series) unless noted. The method, boiled down: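 P. falciparum HB3 grown in erythrocytes (0.3% parasitemia, 2.5% hematocrit final) with compound for 72 h at 37 C, 5% CO2. Parasite DNA detected by SYBR Green after saponin/triton lysis overnight; normalized to 0.29 uM artemisinin and DMSO.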

Experiment [12] can be described thus: qHTS assay for small molecule agonists of the antioxidant response element (ARE) signaling pathway measured by Nrf2-dependant transcriptional activity (AID 720636; active = well fitted curve in the direction sought with a large enough effect in the repeat runs; an effect the other way counts as inactive or inconclusive; note: potency is the fitted concentration of half-maximal effect). The method, boiled down: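 First, ARE-luc HepG2 cells attached for 6 hr at 37 C in 1% dialyzed FBS medium. Next, compound or DMSO was added and incubated 16 hr. Finally, ONE-Glo reagent was added and luminescence measured after 30 min.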

Experiment [13] in a line: qHTS assay for small molecule activators of the human pregnane X receptor (PXR) signaling pathway (AID 720659; call rule not given here; note: 0% is about no effect).
For experiment [14], the target named is Cytochrome P450 3A4 (Homo sapiens) (UniProt P08684). The experiment can be described thus: qHTS Assay for Activators of Cytochrome P450 3A4 (AID 885). Note: nearly all actives have a fitted effect of over 65% in size. The gist of the method:
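Steps: enzyme/substrate mix dispensed; compound added, 10 min RT; NADPH regeneration solution added, 60 min RT; luciferin detection buffer stops reaction; 20 min later luminescence measured.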

Experiment [15] concerns the target Bifunctional 3'-5' exonuclease/ATP-dependent helicase WRN (Homo sapiens) (UniProt Q14191). The experiment can be described thus: qHTS for Inhibitors of WRN Helicase: Confirmatory Assay for Cherry-picked Compounds. (AID 720497). Note: nearly all actives have a fitted effect of over 65% in size. The gist of the method:
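Kinetic fluorescence helicase read-out (525 nm excitation, 598 nm emission) on a forked duplex substrate at 100 nM with 2 mM ATP. Enzyme: 20 nM WRN, exposed to compound for 15 min at room temperature. Responses normalized to buffer-only and positive-control wells.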

A short description of experiment [16]: qHTS for Inhibitors of WRN Helicase: Thiazole Orange DNA Binding Counterscreen (AID 720499).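 Note: drop in dye fluorescence marks compound binding to DNA; % is set by controls: 0 for no effect and ±100 for the full control effect; nearly all actives have a fitted effect of over 60% in size.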 The gist of the method:
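Readout: ThO fluorescence, ex 480 nm/em 530 nm. Mix: 50 nM unlabeled DNA, 100 nM ThO. Compounds pintooled in, 15 min RT before reading.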

The target of experiment [17] is RecQ-like DNA helicase BLM (Homo sapiens) (UniProt P54132). The experiment in a line: qHTS for Inhibitors of WRN Helicase: BLM Helicase Counterscreen for WRN Inhibitors (AID 720503).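 Note: plate controls were DMSO vehicle for no effect and enzyme-free control wells for full effect; nearly all actives have a fitted effect of over 60% in size.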 The gist of the method:
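1 nM BLM, Tris pH 8.0/NaCl/MgCl2/DTT/Tween-20; cpd preinc 15 min RT; start w/ 100 nM DNA + 2 mM ATP final; fluorescence (ex 525/em 598) two reads 15 min apart; normalized to enzyme-free and DMSO controls.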

Several values for one entry are separate records, joined by “and”; a condition that tells them apart may be missing. Equal values may be shown once. Records with an inconclusive call do not appear. The list shows a part of the results. Activity calls are given as the source filed them. Unless noted, calls come from the whole dose curve; as a rule, active = well fitted curve in the direction sought with a large enough effect; inconclusive = small, poorly fitted or top-dose-only effect, or another doubt; inactive = no such curve, though single readings can be large; an effect the other way counts as inactive or inconclusive.

Sequence of Tumor susceptibility gene 101 protein (Homo sapiens) (Q99816 whole entry, looked up, the tested form may be a part): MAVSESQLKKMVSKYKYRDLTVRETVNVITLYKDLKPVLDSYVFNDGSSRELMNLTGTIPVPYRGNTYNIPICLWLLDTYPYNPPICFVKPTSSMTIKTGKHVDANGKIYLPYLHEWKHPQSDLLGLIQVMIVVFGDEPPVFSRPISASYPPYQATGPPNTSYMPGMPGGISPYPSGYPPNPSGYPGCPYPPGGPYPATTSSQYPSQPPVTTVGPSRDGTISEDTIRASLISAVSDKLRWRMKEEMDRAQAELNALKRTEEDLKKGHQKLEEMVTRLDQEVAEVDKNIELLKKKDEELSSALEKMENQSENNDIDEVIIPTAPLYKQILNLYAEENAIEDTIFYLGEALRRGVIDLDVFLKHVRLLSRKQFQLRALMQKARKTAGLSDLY
Sequence of Bifunctional 3'-5' exonuclease/ATP-dependent helicase WRN (Homo sapiens) (Q14191 whole entry, looked up): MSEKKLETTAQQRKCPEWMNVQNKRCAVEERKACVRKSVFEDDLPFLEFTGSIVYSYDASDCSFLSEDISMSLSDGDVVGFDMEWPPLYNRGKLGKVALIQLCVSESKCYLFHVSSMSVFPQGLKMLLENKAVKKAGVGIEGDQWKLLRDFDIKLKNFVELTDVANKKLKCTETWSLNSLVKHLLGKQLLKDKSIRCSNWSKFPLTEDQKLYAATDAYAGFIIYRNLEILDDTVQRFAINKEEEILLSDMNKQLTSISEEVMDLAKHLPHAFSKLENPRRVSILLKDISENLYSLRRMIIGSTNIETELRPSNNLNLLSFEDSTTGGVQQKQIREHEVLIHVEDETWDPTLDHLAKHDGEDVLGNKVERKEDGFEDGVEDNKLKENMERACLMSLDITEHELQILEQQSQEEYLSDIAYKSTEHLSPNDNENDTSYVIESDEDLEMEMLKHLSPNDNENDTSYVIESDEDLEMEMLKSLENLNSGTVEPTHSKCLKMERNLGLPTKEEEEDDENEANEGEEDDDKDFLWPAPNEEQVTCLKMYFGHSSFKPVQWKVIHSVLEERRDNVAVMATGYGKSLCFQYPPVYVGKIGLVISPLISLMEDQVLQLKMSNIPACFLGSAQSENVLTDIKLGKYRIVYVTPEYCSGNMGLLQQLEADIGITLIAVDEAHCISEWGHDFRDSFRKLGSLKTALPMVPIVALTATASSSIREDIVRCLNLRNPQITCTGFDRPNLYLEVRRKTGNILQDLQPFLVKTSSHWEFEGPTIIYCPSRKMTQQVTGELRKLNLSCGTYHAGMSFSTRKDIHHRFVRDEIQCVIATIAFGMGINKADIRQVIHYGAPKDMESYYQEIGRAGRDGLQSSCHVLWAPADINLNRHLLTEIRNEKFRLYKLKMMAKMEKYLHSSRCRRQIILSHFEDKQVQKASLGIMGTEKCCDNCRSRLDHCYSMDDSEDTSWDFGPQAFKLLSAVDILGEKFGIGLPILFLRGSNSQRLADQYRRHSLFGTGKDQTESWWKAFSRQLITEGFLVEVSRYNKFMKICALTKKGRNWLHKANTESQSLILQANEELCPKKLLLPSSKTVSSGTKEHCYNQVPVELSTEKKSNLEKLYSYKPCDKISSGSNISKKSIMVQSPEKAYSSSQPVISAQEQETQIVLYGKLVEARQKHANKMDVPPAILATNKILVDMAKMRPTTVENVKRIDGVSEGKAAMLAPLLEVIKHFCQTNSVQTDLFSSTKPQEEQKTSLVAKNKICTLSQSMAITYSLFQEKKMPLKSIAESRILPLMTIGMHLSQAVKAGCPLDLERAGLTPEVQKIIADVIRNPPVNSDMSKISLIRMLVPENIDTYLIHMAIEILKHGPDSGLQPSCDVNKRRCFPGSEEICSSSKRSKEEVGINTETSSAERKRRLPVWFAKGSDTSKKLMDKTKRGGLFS
Sequence of Cytochrome P450 3A4 (Homo sapiens) (P08684 whole entry, looked up): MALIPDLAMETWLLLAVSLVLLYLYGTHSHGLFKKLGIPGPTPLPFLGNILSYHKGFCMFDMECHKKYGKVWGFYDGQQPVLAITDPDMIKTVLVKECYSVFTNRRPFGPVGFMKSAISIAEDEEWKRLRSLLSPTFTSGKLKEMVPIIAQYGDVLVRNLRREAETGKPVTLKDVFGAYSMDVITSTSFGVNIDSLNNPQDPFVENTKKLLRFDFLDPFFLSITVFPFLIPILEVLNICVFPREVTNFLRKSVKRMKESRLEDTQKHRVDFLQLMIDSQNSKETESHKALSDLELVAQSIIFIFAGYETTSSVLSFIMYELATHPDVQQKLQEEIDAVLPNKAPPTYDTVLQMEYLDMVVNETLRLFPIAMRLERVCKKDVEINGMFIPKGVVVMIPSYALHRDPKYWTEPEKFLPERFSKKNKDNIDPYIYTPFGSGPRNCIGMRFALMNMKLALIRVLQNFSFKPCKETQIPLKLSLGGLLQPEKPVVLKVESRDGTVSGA
Sequence of RecQ-like DNA helicase BLM (Homo sapiens) (P54132 whole entry, looked up): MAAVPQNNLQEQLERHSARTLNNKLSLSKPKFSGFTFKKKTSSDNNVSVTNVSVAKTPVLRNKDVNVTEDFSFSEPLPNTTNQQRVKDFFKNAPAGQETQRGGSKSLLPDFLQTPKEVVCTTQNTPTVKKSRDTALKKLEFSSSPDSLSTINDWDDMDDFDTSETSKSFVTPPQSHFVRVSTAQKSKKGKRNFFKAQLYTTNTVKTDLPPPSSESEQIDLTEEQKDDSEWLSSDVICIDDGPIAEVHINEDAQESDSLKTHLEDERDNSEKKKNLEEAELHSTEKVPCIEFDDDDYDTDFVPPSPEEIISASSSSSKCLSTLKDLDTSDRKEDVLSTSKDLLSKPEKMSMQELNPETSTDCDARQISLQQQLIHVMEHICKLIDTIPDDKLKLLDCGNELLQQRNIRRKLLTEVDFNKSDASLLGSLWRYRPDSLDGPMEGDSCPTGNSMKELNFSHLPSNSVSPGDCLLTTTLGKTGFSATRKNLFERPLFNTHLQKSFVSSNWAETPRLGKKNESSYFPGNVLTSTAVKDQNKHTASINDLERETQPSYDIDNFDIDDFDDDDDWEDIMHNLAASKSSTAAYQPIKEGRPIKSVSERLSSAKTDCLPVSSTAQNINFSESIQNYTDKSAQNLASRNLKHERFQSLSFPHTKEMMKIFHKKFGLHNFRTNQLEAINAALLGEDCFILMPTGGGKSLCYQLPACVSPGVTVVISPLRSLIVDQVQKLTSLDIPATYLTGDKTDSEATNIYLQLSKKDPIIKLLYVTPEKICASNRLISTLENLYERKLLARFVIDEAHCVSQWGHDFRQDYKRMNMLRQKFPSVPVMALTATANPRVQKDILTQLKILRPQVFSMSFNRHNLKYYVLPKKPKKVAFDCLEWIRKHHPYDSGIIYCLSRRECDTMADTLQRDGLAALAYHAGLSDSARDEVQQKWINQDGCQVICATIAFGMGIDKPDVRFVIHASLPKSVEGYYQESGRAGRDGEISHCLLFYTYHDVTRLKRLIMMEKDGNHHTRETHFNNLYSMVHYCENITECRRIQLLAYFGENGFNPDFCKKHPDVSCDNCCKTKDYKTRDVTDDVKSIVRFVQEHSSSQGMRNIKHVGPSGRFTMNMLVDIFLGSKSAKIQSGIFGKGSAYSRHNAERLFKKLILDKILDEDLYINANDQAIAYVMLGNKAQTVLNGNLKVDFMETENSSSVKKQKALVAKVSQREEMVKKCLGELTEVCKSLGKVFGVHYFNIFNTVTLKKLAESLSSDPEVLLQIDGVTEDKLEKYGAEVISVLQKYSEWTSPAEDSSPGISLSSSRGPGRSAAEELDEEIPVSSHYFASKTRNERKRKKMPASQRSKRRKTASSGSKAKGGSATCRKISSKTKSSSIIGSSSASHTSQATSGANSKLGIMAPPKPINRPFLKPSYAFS

Regarding `CCC[CH2][Sn]([CH2]CCC)([CH2]CCC)[O]C(=O)c1ccccc1`, in experiment [1], the activation is -10.5% (inactive). Further, the max response in experiment [2] is -0.767% (inactive). In addition, the Potency in experiment [3] was 3.98 µM (active); in [4] it was 7.08 µM (active); in experiment [5], 6.31 µM (active).
Consider `O=C(O)CN(CCN(CC(=O)O)CC(=O)O)CC(=O)O`, for which the Potency entry in experiment [6] was “inactive”. For the same compound, in experiment [7], the max response is 12.5% (inactive).
For the compound `CN(C)C(=O)CCSC(SCCC(=O)O)c1cccc(/C=C/c2ccc3ccc(Cl)cc3n2)c1` (stereo not given), the max response in experiment [7] was 41.4% (inactive).
With `Nc1ccc2c3c(cccc13)-c1ccccc1-2`, the Potency in experiment [8] is 9.19 µM (active).
For `O=C1C(=O)c2ccccc2C(O)=C1C1CCC2(CC1)OOC1(O2)C2CC3CC(C2)CC1C3` (stereo not given), the remaining parasite growth % (stronger effect = lower value) in experiment [9] stood at 0.339%. The activity, percent of control in experiment [10] is -0.0523%. For the same compound, the remaining proliferation (% of control), lower = more inhibition in experiment [11] amounted to 0.423%.
For the compound `C[C@]12O[C@H](C[C@]1(O)CO)n1c3ccccc3c3c4c(c5c6ccccc6n2c5c31)CNC4=O`, in [7], the Potency was 2.51 µM (active).
Turning to `[Cl][Sn]([c]1ccccc1)([c]1ccccc1)[c]1ccccc1`, the activation in experiment [1] is -11.4% (inactive). For the same compound, the max response in experiment [2] was -6.19% (inactive). Moreover, the Potency in experiment [12] is 0.486 µM (active); in experiment [3], 0.891 µM (active); in experiment [4], 2.82 µM (active); in [5], 7.94 µM (active). Also, the compound was classed as inactive in experiment [13].
Regarding `C[C@@H]1[C@@H](CC(C[C@H]2O[C@@H]3O[C@]4(C)CC[C@@H]5[C@H](C)CC[C@@H]([C@H]2C)[C@@]35OO4)C(=O)NCc2ccc(F)cc2)O[C@@H]2O[C@]3(C)CC[C@H]4[C@H](C)CC[C@@H]1[C@@]24OO3` (stereo not given in full), the remaining parasite growth % (stronger effect = lower value) in [9] was -0.677%. Besides, the activity, percent of control in [10] stood at 0.0214%. In [11], this compound displayed a remaining proliferation (% of control), lower = more inhibition of 0.676%.
Turning to `CCCCN(CCCC)CCC(OC(=O)O[C@@H]1CCC[C@]2(C1)OOC1(O2)C2CC3CC(C2)CC1C3)c1cc2c(Cl)cc(Cl)cc2c2cc(C(F)(F)F)ccc12` (stereo not given in full), the remaining parasite growth % (stronger effect = lower value) in experiment [9] was -0.394%. For the same compound, in [10], the activity, percent of control amounted to 0.0994%. For the same compound, the remaining proliferation (% of control), lower = more inhibition in experiment [11] worked out at 0.359%.
With `CSc1cccc(NC(=O)CC[C@H]2O[C@@H]3O[C@]4(C)CC[C@H]5[C@H](C)CC[C@@H]([C@@H]2C)[C@@]35OO4)c1`, in experiment [9], the remaining parasite growth % (stronger effect = lower value) was -0.517%. For the same compound, the activity, percent of control in [10] amounted to 0.0476%. In addition, the remaining proliferation (% of control), lower = more inhibition in experiment [11] amounted to 0.997%.
On to `CC[C@@]1([C@@H]2O[C@@H]([C@H]3O[C@@](O)(CO)[C@H](C)C[C@@H]3C)C[C@@H]2C)CC[C@H]([C@]2(C)CC[C@]3(C[C@H](O)[C@@H](C)[C@@H]([C@@H](C)[C@@H](OC)[C@H](C)C(=O)O)O3)O2)O1` (stereo in doubt), for which the Potency in experiment [7] is 891 nM (active) and 166 nM (active).
As for `Cc1c2ccccc2c(C)c2c1ccc1ccccc12`, the Potency result in [14] was “inactive”. For the same compound, in experiment [1], the Potency was 25.1 µM (active).
Consider `Cc1ccc2c(c1)=C/C(=C\c1c(O)[nH]c(=O)[nH]c1=O)C(=O)N=2`, for which the outcome in experiment [15], in experiment [16] and in experiment [17] was inactive.
